SMILES strings stand for the structures. “And” between values parts separate entries of the source, which are not always exact repeats. Identical values can stand only once. Inconclusive results are not listed. The source made the active and inactive calls. Rule for the calls: active = hit-call score of the fitted dose curve at least 0.9, where 1 is the maximum; inconclusive = response in the unintended direction; inactive = score below 0.9.

Test [1] addresses Mitogen-activated protein kinase 3 (Homo sapiens) (UniProt P27361). Nature of the test: NVS_ENZ_hMAPK3: NovaScreen (NVS) Enzymatic Assay for human Mitogen-Activated Protein Kinase 3 (MAPK 3) (AID 2283177). An outline of the steps:
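Cell-free enzymatic assay with recombinant protein and specific substrate; fluorescence and electrophoretic mobility shift read-out 1 h after dosing. Primary screen duplicate at 25 uM; actives then run in concentration-response up to 50 uM, loss of signal versus DMSO.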

Test [2] concerns the target human MAP Kinase-Activated Protein Kinase 2 (MAPKAPK2), MAPKAPK2 (gene 9261) (UniProt P49137). Kind of test: NVS_ENZ_hMAPKAPK2: NovaScreen (NVS) Enzymatic Assay for human MAP Kinase-Activated Protein Kinase 2 (MAPKAPK2) (AID 2283178). An outline of the steps:
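Cell-free recombinant human MAPKAPK2 activity measured by fluorescence with electrophoretic mobility shift separation of substrate and product, 1 hr after dosing. Loss of signal versus DMSO; primary screen at 25 uM, concentration-response up to 50 uM.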

In test [3] the target is human MET Proto-Oncogene, Receptor Tyrosine Kinase (MET), MET (gene 4233) (UniProt P08581). Kind of test: NVS_ENZ_hMet: NovaScreen (NVS) Enzymatic Assay for human MET Proto-Oncogene, Receptor Tyrosine Kinase (MET) (AID 2283180). The procedure, abridged: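 Cell-free MET kinase assay using recombinant protein and fluorescent substrate, with mobility-shift separation; read 1 h after dosing. Primary duplicate at 25 uM; actives in singleton concentration-response to 50 uM maximum. Signal loss versus DMSO.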
Sequence of human MET Proto-Oncogene, Receptor Tyrosine Kinase (MET), MET (gene 4233) (P08581 whole entry, looked up): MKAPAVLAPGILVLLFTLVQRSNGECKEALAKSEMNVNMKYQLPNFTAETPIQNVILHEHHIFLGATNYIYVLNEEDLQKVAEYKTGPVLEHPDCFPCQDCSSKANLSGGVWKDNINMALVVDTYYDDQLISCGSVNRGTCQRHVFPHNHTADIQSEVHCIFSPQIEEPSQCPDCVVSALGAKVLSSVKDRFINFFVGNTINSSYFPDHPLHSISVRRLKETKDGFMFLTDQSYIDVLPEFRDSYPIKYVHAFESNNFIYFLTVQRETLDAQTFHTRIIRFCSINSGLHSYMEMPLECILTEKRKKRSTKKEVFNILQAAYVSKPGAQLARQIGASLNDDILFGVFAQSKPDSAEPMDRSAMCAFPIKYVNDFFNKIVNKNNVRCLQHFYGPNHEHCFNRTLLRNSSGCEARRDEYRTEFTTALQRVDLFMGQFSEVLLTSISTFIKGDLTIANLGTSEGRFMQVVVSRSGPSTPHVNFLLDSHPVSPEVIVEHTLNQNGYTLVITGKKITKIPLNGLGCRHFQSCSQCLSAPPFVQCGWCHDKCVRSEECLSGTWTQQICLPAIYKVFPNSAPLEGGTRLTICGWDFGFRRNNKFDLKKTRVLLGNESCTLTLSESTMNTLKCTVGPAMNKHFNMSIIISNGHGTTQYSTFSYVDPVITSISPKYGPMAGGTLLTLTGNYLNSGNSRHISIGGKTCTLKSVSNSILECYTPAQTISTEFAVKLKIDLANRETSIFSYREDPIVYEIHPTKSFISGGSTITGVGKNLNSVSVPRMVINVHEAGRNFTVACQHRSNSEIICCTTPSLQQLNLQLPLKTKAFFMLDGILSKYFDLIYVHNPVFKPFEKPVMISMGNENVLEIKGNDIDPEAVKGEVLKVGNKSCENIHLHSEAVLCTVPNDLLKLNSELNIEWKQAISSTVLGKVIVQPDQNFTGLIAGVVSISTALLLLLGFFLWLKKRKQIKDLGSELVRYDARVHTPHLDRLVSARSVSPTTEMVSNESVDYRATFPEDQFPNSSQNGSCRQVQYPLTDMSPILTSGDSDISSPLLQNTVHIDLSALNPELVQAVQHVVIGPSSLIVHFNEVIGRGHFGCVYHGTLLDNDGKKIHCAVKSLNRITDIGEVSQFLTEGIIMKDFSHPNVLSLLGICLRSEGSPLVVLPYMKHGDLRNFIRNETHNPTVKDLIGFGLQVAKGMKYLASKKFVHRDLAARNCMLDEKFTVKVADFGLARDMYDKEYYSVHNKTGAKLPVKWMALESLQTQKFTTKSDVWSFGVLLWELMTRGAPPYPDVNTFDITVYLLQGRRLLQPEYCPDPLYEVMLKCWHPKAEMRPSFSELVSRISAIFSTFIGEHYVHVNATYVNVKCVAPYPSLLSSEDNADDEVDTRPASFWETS

The target of test [4] is human NIMA (Never In Mitosis Gene A)-Related Kinase 2 (NEK2), NEK2 (gene 4751) (UniProt P51955). Kind of test: NVS_ENZ_hNEK2: NovaScreen (NVS) Enzymatic Assay for human NIMA (Never In Mitosis Gene A)-Related Kinase 2 (NEK2) (AID 2283188). An outline of the steps: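 Cell-free NEK2 enzyme activity after 1 h exposure, read by fluorescence with electrophoretic mobility shift separating substrate and product. Primary screen in duplicate at 25 uM; actives then run as concentration series. Loss of signal versus DMSO scored.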
Sequence of human NIMA (Never In Mitosis Gene A)-Related Kinase 2 (NEK2), NEK2 (gene 4751) (P51955 whole entry, looked up): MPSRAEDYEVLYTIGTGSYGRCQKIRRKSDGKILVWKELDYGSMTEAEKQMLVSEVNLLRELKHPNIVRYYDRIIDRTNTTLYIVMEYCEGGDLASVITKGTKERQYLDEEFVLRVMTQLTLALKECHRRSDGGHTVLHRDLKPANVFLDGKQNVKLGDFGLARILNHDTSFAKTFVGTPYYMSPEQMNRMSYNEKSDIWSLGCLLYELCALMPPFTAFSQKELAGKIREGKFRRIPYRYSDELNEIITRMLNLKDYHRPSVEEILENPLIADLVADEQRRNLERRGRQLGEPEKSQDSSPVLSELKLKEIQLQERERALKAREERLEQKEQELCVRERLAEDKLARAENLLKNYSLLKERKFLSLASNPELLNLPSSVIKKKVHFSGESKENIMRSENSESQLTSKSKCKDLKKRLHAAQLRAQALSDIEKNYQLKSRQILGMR

Test [5] has as its target human p21 Activated Kinase 4 (PAK4), PAK4 (gene 10298) (UniProt O96013). Kind of test: NVS_ENZ_hPAK4: NovaScreen (NVS) Enzymatic Assay for human p21 Activated Kinase 4 (PAK4) (AID 2283189). The procedure, abridged:
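Cell-free recombinant human PAK4 activity assay; fluorescent substrate and product separated by electrophoretic mobility shift, read 1 h after dosing. Initially tested in duplicate at 25 uM, relative to DMSO baseline.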

Test [6] addresses cAMP-dependent protein kinase catalytic subunit alpha (Homo sapiens) (UniProt P17612). Nature of the test: NVS_ENZ_hPKA: NovaScreen (NVS) Enzymatic Assay for human Protein Kinase A (PKA) (AID 2283192). An outline of the steps:
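Recombinant human PKA with specific fluorescent substrate, product separated by electrophoretic mobility shift, read 1 h after dosing. Primary screen at 25 uM in duplicate; actives then run in concentration-response up to 50 uM, activity relative to DMSO.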

Test [7] has as its target human Phosphodiesterase 5 (PDE5), PDE5A (gene 8654) (UniProt O76074). Kind of test: NVS_ENZ_hPDE5: NovaScreen (NVS) Enzymatic Assay for human Phosphodiesterase 5 (PDE5) (AID 2283194). An outline of the steps:
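Recombinant human PDE5 with specific substrate, read 1 h after dosing by fluorescence with electrophoretic mobility-shift separation of substrate and product. Initial single-concentration duplicate screen at 25 uM, actives followed in concentration series; loss of activity versus DMSO.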

Test [8] concerns the target human Protein Tyrosine Phosphatase Non-receptor Type 1 (PTPN1), PTPN1 (gene 5770) (UniProt P18031). Nature of the test: NVS_ENZ_hPTPN1: NovaScreen (NVS) Enzymatic Assay for human Protein Tyrosine Phosphatase Non-receptor Type 1 (PTPN1) (AID 2283201). An outline of the steps: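 Cell-free fluorogenic-substrate activity assay on recombinant enzyme, read 1.33 h after dosing by fluorescence and electrophoretic mobility shift; loss of signal vs DMSO baseline. Primary screen in duplicate at 25 uM, hits then run in concentration-response up to 50 uM.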

Test [9] has as its target human Matrix Metalloproteinase-1 (MMP1), MMP1 (gene 4312) (UniProt P03956). Nature of the test: NVS_ENZ_hMMP1: NovaScreen (NVS) Enzymatic Assay for human Matrix Metalloproteinase-1 (MMP1) (AID 2283181). The procedure, abridged:
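Human MMP1 enzyme activity measured by fluorescence 1 h after dosing, cell-free, with a specific substrate. Screened in duplicate at 25 uM; hits (e.g. 30% inhibition) run in concentration-response up to 50 uM; loss of signal versus DMSO.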

Test [10] concerns the target human Matrix Metalloproteinase-3 (MMP3), MMP3 (gene 4314) (UniProt P08254). Nature of the test: NVS_ENZ_hMMP3: NovaScreen (NVS) Enzymatic Assay for human Matrix Metalloproteinase-3 (MMP3) (AID 2283185). An outline of the steps:
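Cell-free recombinant human MMP3 activity, fluorescence intensity read 1 h after dosing. Primary screen duplicate at 25 uM, actives retested in concentration series; loss of signal vs DMSO baseline.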

Test [11] concerns the target human Mitogen- and Stress-activated Protein Kinase-1 (Msk1), RPS6KA5 (gene 9252) (UniProt O75582). Kind of test: NVS_ENZ_hMsk1: NovaScreen (NVS) Enzymatic Assay for human Mitogen- and Stress-activated Protein Kinase-1 (Msk1) (AID 2283187). The procedure, abridged:
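Recombinant kinase with fluorescent substrate; product separated by electrophoretic mobility shift, read 1 h after dosing. Screened in duplicate at 25 uM; hits (e.g. ≥30% inhibition) tested in concentration–response up to 50 uM. DMSO baseline.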

Test [12] concerns the target human Phosphoinositide 3-kinase alpha (PI3Ka), PIK3CA (gene 5290) (UniProt P42336). Kind of test: NVS_ENZ_hPI3Ka: NovaScreen (NVS) Enzymatic Assay for human Phosphoinositide 3-kinase alpha (PI3Ka) (AID 2283196). The procedure, abridged: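 Enzyme activity as fluorescence after mobility-shift separation of substrate and product, 1 h reaction, recombinant human PI3Kα; concentration-response to 50 uM max for chemicals passing a 25 uM duplicate screen.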

Test [13] addresses Serine/threonine-protein phosphatase PP1-alpha catalytic subunit (Homo sapiens) (UniProt P62136). Nature of the test: NVS_ENZ_hPPP1CA: NovaScreen (NVS) Enzymatic Assay for human Protein Phosphatase 1 Aatalytic subunit Alpha (PPP1CA) (AID 2283200). An outline of the steps:
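Recombinant enzyme activity read by fluorescence with electrophoretic mobility shift separating substrate from product, 1.33 h after dosing; loss of signal vs DMSO baseline. Primary screen in duplicate at 25 uM; actives retested in concentration-response up to 50 uM.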

Test [14] has as its target human Matrix Metalloproteinase-9 (MMP9), MMP9 (gene 4318) (UniProt P14780). Nature of the test: NVS_ENZ_hMMP9: NovaScreen (NVS) Enzymatic Assay for human Matrix Metalloproteinase-9 (MMP9) (AID 2283190).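 Note: cell-free recombinant MMP9 protease activity read by fluorescent substrate signal; active means inhibition seen as loss of fluorescence signal versus DMSO.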 The procedure, abridged: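 Cell-free fluorescence-intensity enzyme activity assay using extracted protein, read 1 h after dosing. Loss of signal versus DMSO baseline indicates inhibition; primary screen in duplicate at 25 uM, actives followed up in concentration series.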

Test [15] addresses human Matrix Metalloproteinase-7 (MMP7), MMP7 (gene 4316) (UniProt P09237). Nature of the test: NVS_ENZ_hMMP7: NovaScreen (NVS) Enzymatic Assay for human Matrix Metalloproteinase-7 (MMP7) (AID 2283183). An outline of the steps:
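Cell-free fluorescence enzymatic assay read 1 h after compound addition, activity loss analyzed against DMSO. Primary duplicate testing at 25 uM; compounds meeting threshold rerun in singleton concentration-response up to 50 uM.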

Test [16] deals with human Phosphodiesterase 10 (PDE10), PDE10A (gene 10846) (UniProt Q9Y233). Nature of the test: NVS_ENZ_hPDE10: NovaScreen (NVS) Enzymatic Assay for human Phosphodiesterase 10 (PDE10) (AID 2283195). An outline of the steps:
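Recombinant human PDE10 with fluorescent substrate, 1 h, product separated by electrophoretic mobility shift. Loss of enzyme activity fitted against DMSO; initial screen 25 uM in duplicate, actives run to 50 uM maximum.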

The target in test [17] is human Matrix Metalloproteinase-2 (MMP2), MMP2 (gene 4313) (UniProt P08253). Kind of test: NVS_ENZ_hMMP2: NovaScreen (NVS) Enzymatic Assay for human Matrix Metalloproteinase-2 (MMP2) (AID 2283184). An outline of the steps:
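Cell-free recombinant MMP2 activity with a fluorescent substrate, read 1 h after dosing. Primary screen in duplicate at 25 uM; actives then run in concentration series; loss of signal fitted versus DMSO.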

The target in test [18] is human Mitogen-Activated Protein Kinase 1 (MAPK 1), MAPK1 (gene 5594) (UniProt P28482). Nature of the test: NVS_ENZ_hMAPK1: NovaScreen (NVS) Enzymatic Assay for human Mitogen-Activated Protein Kinase 1 (MAPK 1) (AID 2283175). An outline of the steps:
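Cell-free recombinant human MAPK1 enzymatic assay, fluorescence/electrophoretic mobility shift read at 1 h; loss of signal vs DMSO. Primary screen in duplicate at 25 uM; actives (e.g. ≥30% inhibition) run as concentration-response up to 50 uM.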

Sequence of Mitogen-activated protein kinase 3 (Homo sapiens) (P27361 whole entry, looked up): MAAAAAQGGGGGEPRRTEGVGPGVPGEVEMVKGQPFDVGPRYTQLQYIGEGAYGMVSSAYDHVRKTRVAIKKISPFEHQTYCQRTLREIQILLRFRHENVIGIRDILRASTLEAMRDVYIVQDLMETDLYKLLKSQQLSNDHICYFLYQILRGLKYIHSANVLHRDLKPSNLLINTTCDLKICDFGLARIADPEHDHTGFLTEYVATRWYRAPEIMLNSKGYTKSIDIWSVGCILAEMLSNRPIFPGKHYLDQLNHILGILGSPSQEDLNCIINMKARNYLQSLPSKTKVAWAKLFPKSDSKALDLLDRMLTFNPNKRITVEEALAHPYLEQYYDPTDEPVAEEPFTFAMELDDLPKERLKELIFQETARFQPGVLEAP
Sequence of human Mitogen- and Stress-activated Protein Kinase-1 (Msk1), RPS6KA5 (gene 9252) (O75582 whole entry, looked up): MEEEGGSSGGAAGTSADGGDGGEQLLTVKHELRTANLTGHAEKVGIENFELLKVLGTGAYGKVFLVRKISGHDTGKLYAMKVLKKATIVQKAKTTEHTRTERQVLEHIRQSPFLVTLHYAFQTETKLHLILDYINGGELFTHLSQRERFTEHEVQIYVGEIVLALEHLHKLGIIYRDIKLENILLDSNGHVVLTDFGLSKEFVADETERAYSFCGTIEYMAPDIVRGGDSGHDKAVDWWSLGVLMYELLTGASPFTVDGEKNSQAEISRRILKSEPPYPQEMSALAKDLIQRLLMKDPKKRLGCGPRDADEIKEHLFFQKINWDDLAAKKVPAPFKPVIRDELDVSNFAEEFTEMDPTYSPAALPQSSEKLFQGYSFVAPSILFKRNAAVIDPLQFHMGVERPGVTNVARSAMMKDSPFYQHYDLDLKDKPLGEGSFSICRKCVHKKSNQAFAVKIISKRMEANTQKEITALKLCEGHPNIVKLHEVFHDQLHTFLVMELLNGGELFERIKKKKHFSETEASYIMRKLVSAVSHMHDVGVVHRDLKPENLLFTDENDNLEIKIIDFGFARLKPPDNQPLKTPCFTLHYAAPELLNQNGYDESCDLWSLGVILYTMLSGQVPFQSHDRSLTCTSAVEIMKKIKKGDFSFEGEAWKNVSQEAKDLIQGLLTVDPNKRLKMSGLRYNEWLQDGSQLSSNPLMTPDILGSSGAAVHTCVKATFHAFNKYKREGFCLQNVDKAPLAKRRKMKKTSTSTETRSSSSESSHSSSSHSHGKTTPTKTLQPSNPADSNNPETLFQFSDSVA
Sequence of human Matrix Metalloproteinase-9 (MMP9), MMP9 (gene 4318) (P14780 whole entry, looked up): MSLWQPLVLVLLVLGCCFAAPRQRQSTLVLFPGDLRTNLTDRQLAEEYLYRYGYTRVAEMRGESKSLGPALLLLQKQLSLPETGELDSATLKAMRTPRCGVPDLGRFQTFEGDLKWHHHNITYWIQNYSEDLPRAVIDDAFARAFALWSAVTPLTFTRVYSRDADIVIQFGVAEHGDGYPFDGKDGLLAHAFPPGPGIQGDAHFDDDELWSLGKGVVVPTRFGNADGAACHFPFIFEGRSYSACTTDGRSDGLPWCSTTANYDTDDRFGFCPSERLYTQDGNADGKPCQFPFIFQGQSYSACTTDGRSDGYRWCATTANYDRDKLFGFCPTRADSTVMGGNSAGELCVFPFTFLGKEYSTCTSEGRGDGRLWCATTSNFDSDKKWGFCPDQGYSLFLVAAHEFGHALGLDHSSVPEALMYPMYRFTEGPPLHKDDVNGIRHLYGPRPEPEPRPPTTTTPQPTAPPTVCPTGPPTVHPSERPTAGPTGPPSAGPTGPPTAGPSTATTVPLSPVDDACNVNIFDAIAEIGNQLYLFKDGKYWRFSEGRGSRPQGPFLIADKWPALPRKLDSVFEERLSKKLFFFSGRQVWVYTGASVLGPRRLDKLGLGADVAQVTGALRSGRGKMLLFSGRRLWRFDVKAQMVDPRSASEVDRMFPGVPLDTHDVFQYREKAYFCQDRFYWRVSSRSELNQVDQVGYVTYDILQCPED
Sequence of human p21 Activated Kinase 4 (PAK4), PAK4 (gene 10298) (O96013 whole entry, looked up): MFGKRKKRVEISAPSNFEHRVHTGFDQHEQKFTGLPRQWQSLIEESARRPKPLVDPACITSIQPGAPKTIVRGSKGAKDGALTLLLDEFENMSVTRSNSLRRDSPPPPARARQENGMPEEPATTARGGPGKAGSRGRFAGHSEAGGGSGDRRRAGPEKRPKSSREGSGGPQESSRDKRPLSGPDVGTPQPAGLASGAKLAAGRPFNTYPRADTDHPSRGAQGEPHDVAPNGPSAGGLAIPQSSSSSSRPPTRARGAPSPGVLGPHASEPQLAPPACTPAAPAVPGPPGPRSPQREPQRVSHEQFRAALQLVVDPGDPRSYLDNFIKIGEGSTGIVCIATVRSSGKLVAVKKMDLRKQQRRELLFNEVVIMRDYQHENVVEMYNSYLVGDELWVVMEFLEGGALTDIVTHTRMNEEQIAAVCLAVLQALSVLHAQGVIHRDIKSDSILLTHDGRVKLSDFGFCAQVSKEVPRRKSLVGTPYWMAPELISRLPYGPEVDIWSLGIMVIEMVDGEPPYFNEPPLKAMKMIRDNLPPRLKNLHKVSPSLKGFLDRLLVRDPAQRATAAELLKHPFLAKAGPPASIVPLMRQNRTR
Sequence of human Protein Tyrosine Phosphatase Non-receptor Type 1 (PTPN1), PTPN1 (gene 5770) (P18031 whole entry, looked up): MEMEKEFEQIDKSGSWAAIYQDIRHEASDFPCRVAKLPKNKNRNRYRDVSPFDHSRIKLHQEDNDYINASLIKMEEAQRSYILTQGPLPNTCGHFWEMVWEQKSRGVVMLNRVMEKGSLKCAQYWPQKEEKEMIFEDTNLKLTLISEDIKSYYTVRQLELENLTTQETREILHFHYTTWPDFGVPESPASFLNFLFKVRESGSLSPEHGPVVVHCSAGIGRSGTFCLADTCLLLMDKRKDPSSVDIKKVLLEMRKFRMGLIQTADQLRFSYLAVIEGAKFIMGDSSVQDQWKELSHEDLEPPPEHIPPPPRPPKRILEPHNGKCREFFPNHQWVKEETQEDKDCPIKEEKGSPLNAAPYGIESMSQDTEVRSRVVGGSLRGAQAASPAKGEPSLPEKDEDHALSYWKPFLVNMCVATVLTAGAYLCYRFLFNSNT
Sequence of human Matrix Metalloproteinase-7 (MMP7), MMP7 (gene 4316) (P09237 whole entry, looked up): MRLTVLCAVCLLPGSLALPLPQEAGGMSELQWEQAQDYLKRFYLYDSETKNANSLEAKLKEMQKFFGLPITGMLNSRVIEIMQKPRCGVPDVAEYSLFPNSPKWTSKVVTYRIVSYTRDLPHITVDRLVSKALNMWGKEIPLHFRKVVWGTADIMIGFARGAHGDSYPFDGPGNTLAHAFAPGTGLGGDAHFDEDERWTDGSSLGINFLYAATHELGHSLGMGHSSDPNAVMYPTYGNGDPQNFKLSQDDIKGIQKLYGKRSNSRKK

One may read the AC50 as the midpoint of the concentration-response curve, whichever way the signal moves. Consider `N#Cc1cccnc1`, for which the result in [1], in test [2], in [3], in test [4], in test [5] and in [6] was inactive. For the same compound, the call in test [8] was inactive. Besides, the AC50 in [7] is 40.8 µM (active).
Consider `CN(C)C(=S)S`, for which the compound was classed as inactive in [5] and in test [6].
Turning to `CCCCCCCCCCCCc1cccc(S(=O)(=O)O)c1`, the AC50 in test [2] was 34.3 µM (active); in test [3], 17.8 µM (active); in test [9], 9.41 µM (active); in test [10], 12.9 µM (active); in [11] it was 25.2 µM (active); in test [4] it was 12.2 µM (active). The AC50 is 29.9 µM (active) in test [6]; 14.7 µM (active) in test [7]; 7.17 µM (active) in test [12]; 35.3 µM (active) in test [13]; 14.8 µM (active) in test [8].
On to `CC(C)(C#N)N=NC(C)(C)C#N`, for which the AC50 in test [14] is 6.44 µM (active).
As for `COc1nn(C(=O)NS(=O)(=O)c2ccccc2OC(F)(F)F)c(=O)n1C`, the call in test [1] and in [15] was inactive. In addition, the AC50 in test [5] was 17.4 µM (active).
On to `OC[P+](CO)(CO)CO`, for which the AC50 in test [14] is 1.27 µM (active) and 3.16 µM (active); in test [16], 9.04 µM (active).
As to `Clc1cccc(Cl)c1Cl`, the compound was called inactive in [3], in test [11], in [4] and in test [5]. In addition, the AC50 in [17] was 11.5 µM (active).
On to `Oc1c(Br)cc(Br)cc1Br`, for which the call in test [14] was inactive.
With `CCCCCCCCCCCCOS(=O)(=O)O`, the AC50 was 37.3 µM (active) in [18], 25.4 µM (active) in test [3] and 7.91 µM (active) in test [9]. Moreover, in test [5], the compound was classed as inactive.
For the compound `CC(C)O.CC(C)O.OCCN(CCO)CCO.OCCN(CCO)CCO.[Ti]`, the AC50 is 0.00287 µM (active) in test [1]; 0.00624 µM (active) in [2]; 25 µM (active) in [3]; 0.109 µM (active) in test [11]; 17.5 µM (active) in [4]; 0.00229 µM (active) in test [5]. Also, the results for the AC50 in test [6] and in test [8] were 0.00229 µM (active) and 0.00438 µM (active), respectively.
Turning to `CC(C)(C)c1cc([N+](=O)[O-])cc(C(C)(C)C)c1O`, the AC50 in test [14] was 1.64 µM (active).
As to `[Cl][Sn]([c]1ccccc1)([c]1ccccc1)[c]1ccccc1`, the compound was classed as inactive in test [14].
As to `C#CCOC(=O)/C=C(C)/C=C/CC(C)CCCC(C)C` (stereo not drawn), the AC50 in test [14] is 7.1 µM (active).

The values are drawn from PubChem BioAssay (EPA / NIEHS).
